Screening data deposited in PubChem by National Center for Advancing Translational Sciences (NCATS).
GLP-1R inv ag: inverse agonists of human GLP-1 receptor; HEK293 GLP-1R CRE-luciferase, luminescence, 24 h; GLP-1R form is constitutively active; 410,000 compounds, 1.6% hits; AID 624417; Potency, µM (series often up to 38.3 µM), hits mostly inhibitors; also: nearly all actives have a fitted effect of over 55% in size
Target sequence (P43220 whole entry, looked up): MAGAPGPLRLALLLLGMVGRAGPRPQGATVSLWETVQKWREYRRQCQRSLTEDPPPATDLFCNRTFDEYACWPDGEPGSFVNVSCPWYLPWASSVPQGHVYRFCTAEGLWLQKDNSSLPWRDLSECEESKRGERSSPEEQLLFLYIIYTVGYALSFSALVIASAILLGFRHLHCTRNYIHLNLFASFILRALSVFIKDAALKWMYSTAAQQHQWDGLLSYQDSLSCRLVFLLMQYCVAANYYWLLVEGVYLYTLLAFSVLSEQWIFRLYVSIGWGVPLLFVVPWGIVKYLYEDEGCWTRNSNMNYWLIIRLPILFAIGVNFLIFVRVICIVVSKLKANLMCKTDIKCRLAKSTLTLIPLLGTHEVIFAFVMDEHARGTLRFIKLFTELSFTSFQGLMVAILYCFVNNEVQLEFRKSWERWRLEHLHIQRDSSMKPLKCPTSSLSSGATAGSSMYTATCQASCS
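GLP-1R inverse agonism mode: basal reporter luminescence in engineered HEK293 cells measured after one day of compound exposure at 37 deg C, with a 12 min room-temperature detection step.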
GLP1R cytotox: cytotoxic in the GLP-1 receptor inverse agonist counter-screen; AID 624418; 410,000 compounds, 0.13% hits; Potency, µM (doses to about 38.3 µM), actives largely listed as inhibitors; HEK293 cAMP-luciferase reporter cells, luminescence, 24 h;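 also: loss of luciferase light is scored as toxicity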
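A 23 nL compound transfer followed 12 hours of cell culture at 37 deg C; exposure then lasted 24 hr. Luciferase assay detection reagent was dispensed and plates read for luminescence after a 12 min room-temperature wait.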
BRCA1 expr act: activators of BRCA1 expression | MCF7-BRCA1-FFLuc reporter, luminescence, 48 h; response scale: scaled: vehicle 0%, 10 µM genistein 100% | Potency, µM (doses to about 46.1 µM), hits mostly activators | 380,000 compounds, 1.1% hits; also: nearly all actives have a fitted effect of over 80% in size
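MCF7-BRCA1-FFLuc cells, 2000/well in phenol-red-free MEM, attached 2 h then treated 48 h at 37 C. Luciferase luminescence read 15 min after reagent; normalized to genistein maximum activation (10microM) and DMSO, concentration-response fitted.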
GLP1R ag: activates the human GLP-1 receptor. P43220. HEK293 GLP-1R CRE-luciferase, luminescence, 4-6 h; cells express a hypersensitive GLP-1R form. Potency, µM (titrated, usually from 45.6 µM), hits mostly activators. 380,000 compounds, 0.007% hits. AID 624172
Numbers stand for hits; – = inactive; ? = inconclusive; · = not tested or not shown. The list is not random: actives were taken first. Their share in the collection is about 2.6%. Calls follow the shape of the dose curve; as a rule, active = well fitted curve in the direction sought with a large enough effect; inconclusive = small, poorly fitted or top-dose-only effect, or another doubt; inactive = no such curve, though single readings can be large; an effect the other way counts as inactive or inconclusive.

SMILES | GLP-1R inv ag | GLP1R cytotox | BRCA1 expr act | GLP1R ag
COc1ccc(Br)cc1C(C[N+](=O)[O-])c1c(N)n(C)c(=O)n(C)c1=O (centres undefined) | ? | 10µM | – | –
N#Cc1cc(C#N)c(N2CCN(c3cccc(Cl)n3)CC2)nc1N | – | – | 8.91µM | –
CCOC(=O)C(C)Sc1nnc(-c2c[nH]c3ccccc23)n1C (centres undefined) | – | – | – | –
CCOC(=O)C1C(=O)C=C(c2ccc(C)cc2)CC1c1ccc([N+](=O)[O-])cc1 (centres undefined) | 10µM | – | – | –
Fc1ccc(-c2cc(C(F)(F)F)n3ncnc3n2)cc1 | – | – | – | –
COc1ccccc1C(O)Cc1nc2ccccc2n1C (centres undefined) | – | – | 10µM | –
CCc1ccc(NC(=O)c2cnn3ccccc23)cc1 | 5µM | – | – | –
CN(c1ccccc1)S(=O)(=O)c1cccc(NC(=O)COc2ccccc2)c1 | ? | – | – | –
O=C(NCCC1CCCCN1S(=O)(=O)c1ccccc1)C(=O)NCc1ccncc1 (centres undefined) | – | – | – | –
COc1ccccc1N1C(=O)S/C(=C\c2cc(C)n(C)c2C)C1=O | – | – | 5.6µM | –
CCOC(=O)C1=C(NC(=S)NC(=O)c2ccccc2)c2ccccc2CC1C(C)C (centres undefined) | 3.2µM | ? | – | –
Cc1ccc(C(=O)NCC(=O)N(C)Cc2cccc(F)c2)s1 | – | – | – | –
Cc1ccc(C)c(OCCC(=O)OCC(=O)Nc2cc(S(=O)(=O)N3CCCCC3)ccc2C)c1 | ? | – | – | –
COc1ccccc1C(CNC(=O)c1ccc(-c2ccccc2Cl)o1)N1CCCC1 (centres undefined) | 4.5µM | ? | – | –
COc1ccc(OC)c(NC(=O)CSc2nnc(C3CCCCC3)n2-c2ccccc2)c1 | 3.98µM | – | – | –
COc1ccc(NC(=O)c2ccccc2OCC(=O)Nc2ccc(Br)cc2)cc1 | · | · | – | ·
COC(=O)[C@@]12C[C@@H](CC(=O)NCc3ccccc3)C(=O)N(Cc3ccccc3)C1=CCC(C)(C)C2 | 11µM | – | · | ·
COc1ccccc1N1CCN(C2CCCCC2NS(=O)(=O)c2ccccc2)CC1 (centres undefined) | 10µM | – | – | –
Cc1ccc2nc(SCC(=O)NC3CCCc4ccccc43)[nH]c2c1 (centres undefined) | 8.9µM | – | – | –
COC(=O)Cc1ccc2sc(-c3ccccc3)nc2c1 | – | – | 7.08µM | –
CCN1CCN(CC(=O)Nc2cc(S(=O)(=O)N(CC)c3ccccc3)ccc2Cl)CC1 | 10µM | ? | – | –
C/C(=N\NC(=O)c1ccc(-c2ccccc2)cc1)C1C(=O)c2ccccc2C1=O | ? | ? | – | –
COc1ccc(Cl)cc1NC(=O)CN1Cc2ccccc2C1=O | – | – | · | ·
N/C(=N\OC(=O)Oc1ccccc1)c1cccc([N+](=O)[O-])c1 | – | – | – | –
COc1ccccc1C(=O)O/N=C1/CCCc2c1ccc(OC)c2[N+](=O)[O-] | – | – | – | –
SMILES | GLP-1R inv ag | GLP1R cytotox | BRCA1 expr act | GLP1R ag
O=C(O)c1ccc(N/N=C/c2ccc(OC(=O)c3ccccc3Cl)cc2)cc1 | 7.1µM | – | – | –
Cc1ccc(N/N=C(\C#N)C(=N)N2CCCCCC2)cc1 | ? | – | – | –
O=C1C(Cc2ccccc2)Nc2ncnc(N3CCN(c4ccccc4)CC3)c2N1Cc1ccc(Cl)cc1 (centres undefined) | 11.2µM | – | – | –
CCCCN(C)CCCNC(=O)Cn1ncc2c3ccccc3n(Cc3cc(C)ccc3C)c2c1=O | ? | – | · | ·
C=C(C)COc1ccc(-c2[nH]ncc2Oc2cccc(OC)c2)c(O)c1 | 10µM | ? | – | –
COc1ccc(C(=O)Nn2c(C)nc3ccccc3c2=O)cc1[N+](=O)[O-] | – | – | – | –
COc1ccc(OCC(O)Cn2c(=N)n(Cc3ccccc3)c3ccccc32)cc1 (centres undefined) | ? | 7.9µM | – | –
COc1ccc(CN(C(=O)c2nsc(Cl)c2Cl)C(C(=O)NC2CCCC2)c2ccc(C)cc2)cc1 (centres undefined) | ? | – | – | –
COc1ccccc1N1CCN(C(=O)c2cc(-c3ccc(F)cc3)[nH]c2C)CC1 | 11µM | ? | – | –
O=C(N1CCN=C1SCc1cccnc1)C12CC3CC(CC(C3)C1)C2 | 3.5µM | – | – | –
O=C(CCNS(=O)(=O)c1ccc(Br)cc1)NCCc1ccc(Cl)cc1 | 10µM | – | – | –
COc1ccc(C2=Nc3ccccc3N(C(=O)c3ccc(C(F)(F)F)cc3)C2C(=O)NCc2ccccc2)cc1 (centres undefined) | 6.31µM | – | · | ·
